# Assay results taken from PubChem BioAssay (NCATS).
# Results filed as inconclusive are left out. Where a call stands in place of a potency, no number is given. Active and inactive are the calls of the source. The call rests on the fitted dose curve; in most records, active means well fitted curve in the direction sought with a large enough effect; inconclusive means small, poorly fitted or top-dose-only effect, or another doubt; inactive means no such curve, though single readings can be large; an effect the other way counts as inactive or inconclusive.
# What was measured:
# [1] = qHTS of pediatric cancer cell lines to identify multiple opportunities for drug repurposing: Primary screen for OHS-50 cells (AID 1347103); further: nearly all actives have a fitted effect of over 40% in size; further: potency means the concentration at half of the fitted maximal effect
# Method in brief: (§1)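 Cells (500-1,000/well) rested 5 h, then received compounds for 48 h; metabolically active cells were measured by CellTiter-Glo luminescence. Final concentrations spanned up to 46 µM (MIPE, 11-point) or 0.59 nM-46 µM (NPC, 8-point) in primary screens, 11-point in follow-ups.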
# [2] = qHTS of pediatric cancer cell lines to identify multiple opportunities for drug repurposing: Primary screen for RD cells (AID 1347104); further: nearly all actives have a fitted effect of over 55% in size; further: potency means the concentration at half of the fitted maximal effect
# Method in brief: (§2)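 Plated cells (500-1,000 per well, growth media) were allowed to settle for 5 hours, treated with compound dilutions for 48 hours, then lysed with CellTiter-Glo for 15 min at room temperature before luminescence reading.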
# [3] = qHTS of pediatric cancer cell lines to identify multiple opportunities for drug repurposing: Primary screen for MG 63 (6-TG R) cells (AID 1347105); further: nearly all actives have a fitted effect of over 50% in size; further: potency means the concentration at half of the fitted maximal effect
# Method in brief: as §2
# [4] = qHTS of pediatric cancer cell lines to identify multiple opportunities for drug repurposing: Primary screen for Rh30 cells (AID 1347107); further: series mostly up to about 46 µM; nearly all actives have a fitted effect of over 75% in size
# Method in brief: as §1
# [5] = qHTS of pediatric cancer cell lines to identify multiple opportunities for drug repurposing: Primary screen for Rh41 cells (AID 1347108); further: nearly all actives have a fitted effect of over 70% in size; further: potency means the concentration at half of the fitted maximal effect
# Method in brief: as §2
# [6] = qHTS of pediatric cancer cell lines to identify multiple opportunities for drug repurposing: Primary screen for control Hh wild type fibroblast cells (AID 1347106);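 further: series mostly up to about 46 µM; a drop in luminescence marks cytotoxicity and a rise apparent proliferation; nearly all actives have a fitted effect of over 55% in size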
# Method in brief: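 Cells (500-1,000/well) in growth media were settled 5 h at 37 degrees C, then given compounds for 48 h. Viability was read as CellTiter-Glo luminescence. Primary runs used MIPE at 11 points (0.78 nM-46 µM) and NPC at 8 points (0.59 nM-46 µM); follow-ups used 11 points.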
# [7] = qHTS of pediatric cancer cell lines to identify multiple opportunities for drug repurposing: Confirmatory screen for NB1643 cells (AID 1347109); further: nearly all actives have a fitted effect of over 45% in size; further: potency means the concentration at half of the fitted maximal effect
# Method in brief: as §1
# [8] = qHTS of pediatric cancer cell lines to identify multiple opportunities for drug repurposing: Confirmatory screen for A673 cells (AID 1347110);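 further: cells exposed to compound for 48 h before the viability read; nearly all actives have a fitted effect of over 65% in size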; further: potency means the concentration at half of the fitted maximal effect
# Method in brief: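 Forty-eight-hour viability assay. Follow-up compounds ran at 11-point dilutions; positive control bortezomib at 2.3 uM final, neutral control DMSO.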
# [9] = qHTS of pediatric cancer cell lines to identify multiple opportunities for drug repurposing: Confirmatory screen for SK-N-MC cells (AID 1347111);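 further: cells exposed to compound for 48 h before the readout; nearly all actives have a fitted effect of over 70% in size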; further: potency means the concentration at half of the fitted maximal effect
# Method in brief: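 Seed 500-1,000 cells/well; rest 5 h at 37 degrees C. Pin-transfer compounds, 11-point titration. Incubate 48 h. Add CellTiter-Glo, 15 min RT, read luminescence.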
# [10] = qHTS of pediatric cancer cell lines to identify multiple opportunities for drug repurposing: Confirmatory screen for LAN-5 cells (AID 1347113); further: nearly all actives have a fitted effect of over 65% in size; further: potency means the concentration at half of the fitted maximal effect
# Method in brief: as §1
# [11] = qHTS of pediatric cancer cell lines to identify multiple opportunities for drug repurposing: Confirmatory screen for NB-EBc1 cells (AID 1347115);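 further: cells exposed to compound for 48 h before the viability read; nearly all actives have a fitted effect of over 45% in size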; further: potency means the concentration at half of the fitted maximal effect
# Method in brief: as §1
# [12] = qHTS of pediatric cancer cell lines to identify multiple opportunities for drug repurposing: Confirmatory screen for SJ-GBM2 cells (AID 1347116); further: nearly all actives have a fitted effect of over 60% in size; further: potency means the concentration at half of the fitted maximal effect
# Method in brief: (§3)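 Viability measured as metabolically active cells via CellTiter-Glo luminescence following 48 hours of compound exposure, 11-point dilutions in confirmatory testing. 500-1,000 cells/well plated 5 hours before dosing; controls were DMSO and 2.3 µM bortezomib.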
# [13] = qHTS of pediatric cancer cell lines to identify multiple opportunities for drug repurposing: Confirmatory screen for BT-37 cells (AID 1347117); further: nearly all actives have a fitted effect of over 55% in size; further: potency means the concentration at half of the fitted maximal effect
# Method in brief: as §1
# [14] = qHTS of pediatric cancer cell lines to identify multiple opportunities for drug repurposing: Confirmatory screen for TC32 cells (AID 1347118);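 further: cells exposed to compound for 48 h before the read; nearly all actives have a fitted effect of over 65% in size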; further: potency means the concentration at half of the fitted maximal effect
# Method in brief: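 Measured quantity: luminescence from CellTiter-Glo, reflecting metabolically active TC32 cells following 48 h of compound. Curves came straight from multi-point titrations, with 8 or 11 points in primary and 11 in confirmatory screening.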
# [15] = qHTS of pediatric cancer cell lines to identify multiple opportunities for drug repurposing: Confirmatory screen for control Hh wild type fibroblast cells (AID 1347121); further: nearly all actives have a fitted effect of over 70% in size
# Method in brief: as §1
# [16] = qHTS of pediatric cancer cell lines to identify multiple opportunities for drug repurposing: Confirmatory screen for U-2 OS cells (AID 1347122); further: nearly all actives have a fitted effect of over 65% in size
# Method in brief: as §1
# [17] = qHTS of pediatric cancer cell lines to identify multiple opportunities for drug repurposing: Confirmatory screen for BT-12 cells (AID 1347112); further: nearly all actives have a fitted effect of over 55% in size; further: potency means the concentration at half of the fitted maximal effect
# Method in brief: as §1
# [18] = qHTS of pediatric cancer cell lines to identify multiple opportunities for drug repurposing: Confirmatory screen for DAOY cells (AID 1347114); further: nearly all actives have a fitted effect of over 65% in size
# Method in brief: as §3
# [19] = qHTS of pediatric cancer cell lines to identify multiple opportunities for drug repurposing: Confirmatory screen for MG 63 (6-TG R) cells (AID 1347119); further: nearly all actives have a fitted effect of over 55% in size; further: potency means the concentration at half of the fitted maximal effect
# Method in brief: as §1
# [20] = qHTS of pediatric cancer cell lines to identify multiple opportunities for drug repurposing: Confirmatory screen for Rh41 cells (AID 1347123);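 further: 48 h compound exposure; nearly all actives have a fitted effect of over 60% in size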; further: potency means the concentration at half of the fitted maximal effect
# Method in brief: as §1
compound,measurement,setting,value
O=C(Oc1ccccc1)c1ccccc1O,Potency,[1],inactive
same,Potency,[2],inactive
same,Potency,[3],inactive
same,Potency,[4],inactive
same,Potency,[5],inactive
C[C@H](N)C(=O)N[C@@H](C)C(=O)NC1[C@H]2CN(c3nc4c(cc3F)c(=O)c(C(=O)O)cn4-c3ccc(F)cc3F)C[C@@H]12 (stereo partly specified),Potency,[1],inactive
same,Potency,[2],inactive
same,Potency,[6],inactive
same,Potency,[4],inactive
CC(=O)[C@@]1(O)CC[C@H]2[C@@H]3C[C@H](C)C4=CC(=O)CC[C@]4(C)[C@H]3CC[C@@]21C,Potency,[1],27.6 µM (active)
same,Potency,[2],inactive
same,Potency,[3],inactive
same,Potency,[4],inactive
same,Potency,[5],inactive
same,Potency,[7],inactive
same,Potency,[8],0.261 µM (active)
same,Potency,[9],4.14 µM (active)
same,Potency,[10],inactive
same,Potency,[11],inactive
same,Potency,[12],1.17 µM (active)
same,Potency,[13],inactive
same,Potency,[14],10.4 µM (active)
same,Potency,[15],inactive
same,Potency,[16],inactive
CCN(CC)CCOc1ccc(/C(=C(\Cl)c2ccccc2)c2ccccc2)cc1,Potency,[1],24.6 µM (active)
same,Potency,[2],23.7 µM (active)
same,Potency,[6],inactive
same,Potency,[4],inactive
O=C(CS(=O)Cc1ccco1)NC/C=C\COc1cc(CN2CCCCC2)ccn1 (stereo unspecified),Potency,[1],inactive
same,Potency,[2],inactive
same,Potency,[6],inactive
same,Potency,[4],inactive
same,Potency,[5],inactive
OC1(c2ccc(Cl)c(C(F)(F)F)c2)CCN(CCCC(c2ccc(F)cc2)c2ccc(F)cc2)CC1,Potency,[1],3.89 µM (active)
same,Potency,[2],21.1 µM (active)
same,Potency,[3],13.3 µM (active)
same,Potency,[5],16.8 µM (active)
CCc1cccc2c(CCO)c[nH]c12,Potency,[1],inactive
same,Potency,[2],inactive
same,Potency,[6],inactive
same,Potency,[4],inactive
CCOC(=O)NNc1nncc2ccccc12,Potency,[1],inactive
same,Potency,[2],inactive
same,Potency,[3],inactive
same,Potency,[4],inactive
same,Potency,[5],inactive
O=C(Nc1ccc(Cl)cc1)Nc1ccc(Cl)c(Cl)c1,Potency,[1],24.6 µM (active)
same,Potency,[2],23.7 µM (active)
same,Potency,[6],inactive
Cc1ncc([N+](=O)[O-])n1C,Potency,[1],inactive
same,Potency,[2],inactive
same,Potency,[3],inactive
same,Potency,[4],inactive
same,Potency,[5],inactive
O=[N+]([O-])c1ccc(O)c2ncccc12,Potency,[1],5.5 µM (active)
same,Potency,[2],5.31 µM (active)
same,Potency,[3],6.68 µM (active)
same,Potency,[7],14.7 µM (active)
same,Potency,[9],8.27 µM (active)
same,Potency,[17],20.8 µM (active)
same,Potency,[10],9.27 µM (active)
same,Potency,[11],7.37 µM (active)
same,Potency,[13],7.37 µM (active)
same,Potency,[14],5.85 µM (active)
same,Potency,[16],inactive
OC1(c2ccc(Cl)cc2)CCNCC1,Potency,[1],inactive
same,Potency,[2],inactive
same,Potency,[3],inactive
same,Potency,[5],inactive
COc1cc2c(cc1OC)CN(C(=O)[C@H](C)N[C@@H](CCc1ccccc1)C(=O)O)[C@H](C(=O)O)C2,Potency,[1],inactive
same,Potency,[2],inactive
same,Potency,[3],inactive
same,Potency,[4],inactive
same,Potency,[5],inactive
CCCCOCCOC(=O)c1cccnc1,Potency,[1],inactive
same,Potency,[2],inactive
same,Potency,[3],inactive
same,Potency,[4],inactive
same,Potency,[5],inactive
CCOC(=O)O[C@]1(C(=O)OCCl)CC[C@H]2[C@@H]3CCC4=CC(=O)C=C[C@]4(C)[C@H]3[C@@H](O)C[C@@]21C,Potency,[1],inactive
same,Potency,[2],inactive
same,Potency,[3],inactive
same,Potency,[4],inactive
same,Potency,[5],inactive
same,Potency,[7],inactive
same,Potency,[8],inactive
same,Potency,[17],inactive
same,Potency,[10],inactive
same,Potency,[18],inactive
same,Potency,[12],inactive
same,Potency,[13],inactive
same,Potency,[19],inactive
same,Potency,[15],inactive
same,Potency,[16],inactive
same,Potency,[20],inactive
C[C@@H](O[C@H]1OCCN(Cc2n[nH]c(=O)[nH]2)[C@H]1c1ccc(F)cc1)c1cc(C(F)(F)F)cc(C(F)(F)F)c1,Potency,[1],27.6 µM (active)
same,Potency,[2],26.6 µM (active)
same,Potency,[6],inactive
CC(C)NCCCC1(C(N)=O)c2ccccc2-c2ccccc21,Potency,[1],inactive
same,Potency,[2],inactive
same,Potency,[3],inactive
same,Potency,[4],inactive
same,Potency,[5],inactive
CCn1ccc(NS(=O)(=O)c2ccc(N)cc2)nc1=O,Potency,[1],inactive
same,Potency,[2],inactive
same,Potency,[3],inactive
same,Potency,[4],inactive
same,Potency,[5],inactive
O=C(c1ccco1)N1CCNCC1,Potency,[1],inactive
same,Potency,[2],inactive
same,Potency,[3],inactive
same,Potency,[4],inactive
same,Potency,[5],inactive
CCCc1ncc(C(=O)O)s1,Potency,[1],inactive
same,Potency,[2],inactive
same,Potency,[6],inactive
same,Potency,[4],inactive
same,Potency,[5],inactive
O=C1NCCN1CCN1CCC(c2cn(-c3ccc(F)cc3)c3ccc(Cl)cc23)CC1,Potency,[1],11 µM (active)
same,Potency,[2],26.6 µM (active)
same,Potency,[4],inactive
CN(C)C(=O)CNC(=O)Cc1ccccc1,Potency,[1],inactive
same,Potency,[2],inactive
same,Potency,[6],inactive
same,Potency,[5],inactive
Cc1onc(-c2ccccc2)c1C(=O)Cl,Potency,[1],inactive
same,Potency,[2],inactive
same,Potency,[6],inactive
same,Potency,[4],inactive
same,Potency,[5],inactive
O=C(O)c1ccccc1S,Potency,[1],inactive
same,Potency,[2],inactive
same,Potency,[6],inactive
same,Potency,[4],inactive
same,Potency,[5],inactive
Cc1cc2nc3ccc(=[N+](C)C)cc-3sc2cc1N,Potency,[1],3.89 µM (active)
same,Potency,[2],4.73 µM (active)
same,Potency,[6],inactive
same,Potency,[5],5.96 µM (active)
CCOC(=O)C1=C(C)NC(C)=C(C(=O)OCC)C1c1ccccc1/C=C/C(=O)OC(C)(C)C,Potency,[1],15.5 µM (active)
same,Potency,[3],26.6 µM (active)
same,Potency,[6],inactive
same,Potency,[4],inactive
CCCCCCCCCCCCCCCC[N+](C)(C)Cc1ccccc1,Potency,[1],11 µM (active)
same,Potency,[3],26.6 µM (active)
Cc1cc(CCCOc2c(C)cc(-c3noc(C(F)(F)F)n3)cc2C)on1,Potency,[1],19.5 µM (active)
same,Potency,[2],inactive
same,Potency,[6],inactive
same,Potency,[5],inactive
Cc1ccccc1N1CCN(CCc2nnc3n2CCCC3)CC1,Potency,[1],inactive
same,Potency,[3],inactive
same,Potency,[6],inactive
same,Potency,[4],inactive
CCC(=O)O[C@]1(C(=O)COC)[C@@H](C)C[C@H]2[C@@H]3CCC4=CC(=O)C=C[C@]4(C)C3(F)[C@@H](O)C[C@@]21C (stereo partly specified),Potency,[1],inactive
same,Potency,[2],inactive
same,Potency,[6],inactive
same,Potency,[4],inactive
same,Potency,[5],inactive
same,Potency,[7],inactive
same,Potency,[8],inactive
same,Potency,[9],inactive
same,Potency,[17],inactive
same,Potency,[18],inactive
same,Potency,[11],inactive
same,Potency,[12],inactive
same,Potency,[13],inactive
same,Potency,[14],inactive
same,Potency,[19],26.1 µM (active)
same,Potency,[15],inactive
same,Potency,[16],inactive
same,Potency,[20],16.5 µM (active)
COC(=O)C1=C(C)NC(C)=C(C(=O)OCCc2ccc(N3CCN(C(c4ccccc4)c4ccccc4)CC3)cc2)C1c1cccc([N+](=O)[O-])c1 (stereo unspecified),Potency,[1],inactive
same,Potency,[2],inactive
same,Potency,[6],inactive
same,Potency,[4],inactive
same,Potency,[5],inactive
